# Sm TGR block: qHTS Assay for the Inhibitors of Schistosoma Mansoni Peroxiredoxins; hit rate 3% among 360,000; Potency, µM (top dose mostly 114 µM), for the others: at the top dose activity change, negative = inhibition, hits mostly inhibitors; purified TGR, DTNB reduction, TNB absorbance 405 nm; also: % is scaled to controls: 0 for no effect and ±100 for the full control effect; nearly all actives have a fitted effect of over 60% in size
#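 TGR 20 nM + NADPH 100 uM (dispensed conc.), cpd preinc 15 min RT; start with NADPH (500 uM addition) then DTNB (15 mM addition). Kinetic TNB absorbance, 405 nm filter. Four-parameter Hill fit across titration.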
# NS1 function inh: qHTS Assay for Inhibitors of Influenza NS1 Protein Function. Potency, µM (top dose mostly 46.1 µM), inactives show at the top dose activity, positive = more growth. hit rate 0.4% among 270,000; calls by dose curve; also: actives are rising curves; nearly all actives have a fitted effect of over 50% in size
#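 Read-out: OD600 growth recovery of NS1-expressing budding yeast. Cells grown overnight at 30C in -URA glucose medium, washed, resuspended and diluted 1:100 in 2% galactose assay medium, pH 6.0. Same strain lacking NS1 served as positive control.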
# Pf growth 48h: Primary qHTS for delayed death inhibitors of the malarial parasite plastid, 48 hour incubation | P. falciparum luciferase growth in erythrocytes, 48 h | Potency, µM (titrated, usually from 28.7 µM), for inactives: at the top dose activity change, negative = inhibition, actives largely listed as inhibitors | hit rate 5.9% among 310,000 | AID 504832, 2011; also: % is scaled to controls: 0 for no effect and ±100 for the full control effect
#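 Here the parasites carry a stable luciferase gene and grow inside erythrocytes in Albumax-based RPMI medium with compound for one erythrocytic cycle. Activity is scored as loss of luminescent signal.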
# AMA1-RON2 inh: qHTS for Inhibitors of AMA1-RON; Towards Development of Antimalarial Drug Lead: Primary Screen; Potency, µM (titrated, usually from 58.2 µM), for inactives: at the top dose activity change, negative = inhibition, usual class: inhibitors; AID 720542, 2013; Plasmodium falciparum AMA1 (3D7) - RON2 peptide interaction; AlphaScreen AMA1-biotinylated RON2 peptide binding; hit rate 0.2% among 360,000;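 also: 0% = vehicle wells and -100% = peptide control; nearly all actives have a fitted effect of over 45% in size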
#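 AMA1 (3D7) with his tag at 25 nM final met compounds first, then biotinylated RON2 peptide at 25 nM; detection used donor plus acceptor beads, 10 µg/mL apiece, read by AlphaScreen after 30 min at room temperature.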
# Pf growth 96h: Primary qHTS for delayed death inhibitors of the malarial parasite plastid, 96 hour incubation; Potency, µM (series often up to 28.7 µM), for the others: at the top dose activity change, negative = inhibition, hits mostly inhibitors; AID 504834, 2011; P. falciparum luciferase reporter growth, 96 h; hit rate 6.9% among 320,000; also: % is scaled to controls: 0 for no effect and ±100 for the full control effect
#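 Readout is luminescence from an integrated firefly luciferase in P. falciparum. Red cells, 2% hematocrit and 0.05% parasitemia final, were cultured with compound through two parasite generations (96 hours) at 37 C, 5% CO2.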
# * marks the source's active call; other numbers are inactive results; ? = inconclusive; · = not tested or not shown; [ ] = another dose, or the depositor's remark. This is a sample that favours compounds with a hit; in the whole collection about 11% have one here. Unless noted, calls follow the shape of the dose curve; as a rule, active = well fitted curve in the direction sought with a large enough effect; inconclusive = small, poorly fitted or top-dose-only effect, or another doubt; inactive = no such curve, though single readings can be large; an effect the other way counts as inactive or inconclusive. Potency is read from the fitted curve at half-maximal effect.
SMILES,Sm TGR block,NS1 function inh,Pf growth 48h,AMA1-RON2 inh,Pf growth 96h
O=C(CSc1nnc(Cc2ccccc2)n1-c1cccc(Cl)c1)N1CCOCC1,5%,-12%,5%,2%,-4%[5.75 µM]
COc1ccc(C(=O)OCC(=O)NCC2CCCCC2)c(OC)c1,-3%,·,-1%,7%,16%
O=C(CCNc1cc(Cl)cc(Cl)c1)c1ccco1,?,-39%,37%,6%,?
COc1ccc2[nH]c3c(NCCN4CCCCC4)ncnc3c2c1,2%,5%,2.1µM*,·,20%
Cc1cc(NCc2ccccn2)n2ncc(-c3ccc(Cl)cc3)c2n1,12%,-6%,33%,100%,36%
Cc1cc(Br)ccc1NS(=O)(=O)c1c(C)[nH]c(=O)[nH]c1=O,11%,2%,2%,1%,5.2µM*
O=C(c1ccccc1)c1ccc(Oc2ccc(C(=O)O)c(C(=O)O)c2)cc1,9%,?,28%,-5%,1%
CS(=O)(=O)Nc1ccc(C(=O)Nc2ccccc2Cl)cc1,·,0%,19%,-8%,?
O=C(CCn1c(=O)c2cccn2c2cccnc21)N1CCN(c2cccc(Cl)c2)CC1,-1%,-4%,9.3µM*,0%,?
O=C1C2C3C=CC(C3)C2C(=O)N1c1cccc(N2C(=O)C3C4C=CC(C4)C3C2=O)n1 (centres undefined),-20%,?,6%,-5%,-9%
Cc1nc(-c2c(C(F)(F)F)noc2-c2ccc(O)cc2O)cs1,-29%,5%,31%,-18%,?
CN1C(C(=O)NCCc2cccs2)CC2Cn3c(nc4ccccc43)C21 (centres undefined),7%,0%,-17%,9%,4%
CCOc1ccccc1/C=C/C(=O)NCC(=O)N1CCC(N(C)C2CCCCC2C)CC1 (centres undefined),6.3µM*,-5%,?,3%,23%
CN1CCS/C1=C/C=C1\SC(=S)N(CC(=O)O)C1=O,-25%,3%,40%,-12%,61%
CC[N+](CC)(CCNC(=O)C(=O)NCC[N+](CC)(CC)Cc1ccccc1Cl)Cc1ccccc1Cl,·,·,?,·,6µM*
CSc1cccc(NS(=O)(=O)c2ccc3c(c2)oc(=O)n3C)c1,0%,-31%,·,-14%,12µM*
O=C(CCNc1ccc(F)c(Cl)c1)c1ccco1,8.9µM*,-12%,-3%,24%,?
S=c1[nH]nc(-c2ccccn2)n1/N=C/c1ccc(-c2ccccc2Cl)o1,0%,·,5%,-7%,0%
COc1ccc(C)cc1NS(=O)(=O)c1ccc2[nH]c(=O)c(=O)[nH]c2c1,0%,·,·,·,·
CCOP(=O)(c1ccccc1)c1nc(-c2ccccc2C)oc1N1CCCCC1 (centres undefined),-17%,-104%,13µM*,-6%,-30%
COc1cc(C(C[N+](=O)[O-])c2c(C)cc3ccccn23)ccc1O (centres undefined),18µM*,-16%,?,-10%,?
CC12CN3CC(C)(CN(C1)C3c1cc(Br)ccc1O)C2=O (centres undefined),10%,-4%,-7%,6%,12%
COc1cccc(CNC(=O)C2CCN(S(=O)(=O)N3CCC(C)CC3)CC2)c1,0%,-8%,22%,-13%,13µM*
CN(CC(=O)O)c1ccc(S(=O)(=O)N2CCOCC2)cc1[N+](=O)[O-],-14%,5%,2.6µM*,13%,95%
CCCC(=O)NCc1ccccc1Cl,·,2%,-3%,-7%,26%
SMILES,Sm TGR block,NS1 function inh,Pf growth 48h,AMA1-RON2 inh,Pf growth 96h
O=C(OCC(=O)N1CCc2ccccc2C1)c1cccs1,-3%,-6%,1.5µM*,0%,-7%
CC(C)CCOP(=O)(c1ccccc1)c1ccccc1,6%,6%,15µM*,-14%,?
COc1ccccc1NC(=O)Cn1ccn(-c2cccc3ccccc23)c(=O)c1=O,-4%,·,?,-6%,-3%
O=C(c1ccc2nc[nH]c2c1)N1CCN(S(=O)(=O)c2cccc(Cl)c2)CC1,·,·,·,-26%,·
O=C(Cn1nc(-c2ccc(Cl)cc2)c2ccccc2c1=O)Nc1cccc(C(F)(F)F)c1,2%,·,·,·,·
O=[N+]([O-])c1ccc(CSc2nnc(Cc3ccccc3)n2-c2ccc(F)cc2)cc1,1%,-12%,?,-2%,?
COc1cc(C(C[N+](=O)[O-])c2c(C)[nH]c3ccccc23)ccc1O (centres undefined),?,-11%,-12%,-8%,?
O=C(CSc1ncccc1C(=O)Oc1ccccc1Cl)Nc1ccccc1Cl,0%,·,·,·,·
CCC(C)N(C(=O)CSc1nnc(C)n1C)C1CCS(=O)(=O)C1 (centres undefined),7%,·,9%,-5%,-1%
CCOC(=O)C(CC)(CCC(=O)O)c1csc(N)n1 (centres undefined),-5%,-12%,·,9%,·
O=C(CSc1nnc(C2COc3ccccc3O2)o1)Nc1nccs1 (centres undefined),-6%,14%,1%,-34%,1.3µM*
O=C(NCCc1ccc(Cl)cc1)c1cc(-c2ccccc2)n[nH]1,-1%,·,·,·,·
Cc1cccc(C)c1OCC(=O)N1CCc2ccccc2C1,-28%,-84%,?,5%,7.4µM*
COc1ccc(C(CCNCc2ccc(OC(C)C)cc2)c2ccccc2OC)cc1 (centres undefined),-2%,4%,12µM*,-12%,12µM*
Cc1c(C(=O)NCc2ccc3c(c2)OCO3)oc2ccc(S(=O)(=O)N3CCC(C)CC3)cc12,-6%,-2%,9.3µM*,-13%,58%
Cc1cccc(-n2c(SCC(=O)N3CC(=O)Nc4ccccc43)nc3ccccc3c2=O)c1,·,2%,13µM*,-22%,?
c1nc2n(n1)C1=C(CCCC1)C1(CCCCC1)N2,9%,·,?,3%,2.6µM*
CN1CCC(=C2c3ccccc3C(O)c3ccccc32)CC1 (centres undefined),-6%,4%,2%,-4%,?
O=C(O)c1cccc(N2C(=O)C3CC=C(Cl)CC3C2=O)c1 (centres undefined),0%,1%,·,-3%,10µM*
CCC(C)(C)NC(=O)Cn1c(=O)oc2cc(S(=O)(=O)N3CC(C)CC(C)C3)ccc21 (centres undefined),6%,-3%,?,-6%,?
CCN(CC)c1ccc(C(=C2C=CC(=[N+](CC)CC)C=C2)c2ccccc2)cc1,·,·,·,11µM*,·
Cn1c(=O)c2cc(S(=O)(=O)NC(C(=O)Nc3cccc(F)c3)c3ccccc3)ccc2n(C)c1=O (centres undefined),17%,3%,·,1%,?
Cc1cc(OC(C)C(=O)N(Cc2ccc(N(C)C)cc2)Cc2ccco2)ccc1Cl (centres undefined),2%,·,·,·,·

# Compound activity as filed in PubChem.
